ChEMBL document CHEMBL3988442, “University of Dundee, Small-Polar-MMV Screening Library” (2021)
Screen size: about 68,000 compounds; about 25 (0.04%) showed an effect of 50% or more. What follows is part of a selection rich in strong results, with near analogues and random picks from the rest.

Each compound was assayed against T1, Methionyl-tRNA synthetase, putative (Leishmania donovani (strain BPK282A1)) (UniProt E9BF75) (assay: Leishmania donovani Methionine tRNA synthetase (LdMetRS):v6. Primary screen assay).
T1 sequence (whole entry): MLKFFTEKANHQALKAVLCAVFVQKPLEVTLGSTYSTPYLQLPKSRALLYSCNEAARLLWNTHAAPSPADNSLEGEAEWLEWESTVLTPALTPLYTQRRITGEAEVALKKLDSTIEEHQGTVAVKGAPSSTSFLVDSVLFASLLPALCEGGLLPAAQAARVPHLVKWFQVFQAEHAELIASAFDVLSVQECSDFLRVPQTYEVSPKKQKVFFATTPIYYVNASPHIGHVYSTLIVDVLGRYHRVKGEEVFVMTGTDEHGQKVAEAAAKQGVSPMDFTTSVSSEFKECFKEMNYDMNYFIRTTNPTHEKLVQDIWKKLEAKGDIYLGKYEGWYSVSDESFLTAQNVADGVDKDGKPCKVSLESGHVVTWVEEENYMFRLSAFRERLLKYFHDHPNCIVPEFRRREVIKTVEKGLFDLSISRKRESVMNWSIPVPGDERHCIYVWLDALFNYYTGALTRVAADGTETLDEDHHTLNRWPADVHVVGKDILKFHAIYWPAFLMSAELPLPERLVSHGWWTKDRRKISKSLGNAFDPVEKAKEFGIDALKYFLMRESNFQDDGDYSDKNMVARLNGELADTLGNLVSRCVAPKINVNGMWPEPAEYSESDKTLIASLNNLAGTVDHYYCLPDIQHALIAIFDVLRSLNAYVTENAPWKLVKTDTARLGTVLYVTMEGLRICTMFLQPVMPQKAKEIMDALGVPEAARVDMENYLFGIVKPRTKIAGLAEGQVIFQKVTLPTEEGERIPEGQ
Type: functional
Parameters: conc 80 nM, time 150 minutes

SMILES | inhibition [%]
CC(=O)N1CC[C@@]2(C(=O)Nc3ccccc3)CCN(S(C)(=O)=O)CC[C@@H]12 | 8.93
CCc1[nH]c2c(CNc3cncc(C(=O)N(C)C)n3)cc(F)cc2c1C | 28.6
CCN(CC)S(=O)(=O)CCNc1nnc(C(C)C)s1 | -0.621
O=C(NCC1CCOCC1)[C@@H]1CC[C@@H]2[C@@H](CCN2Cc2ccncc2)O1 | 19.3
COc1cc(N2CC[C@@H]3O[C@@H](C(=O)NCCN(C)C)C[C@@H]32)ncn1 | 4.66
O=C1OCCN1CC(=O)N1C[C@H]2CC[C@@H]1CN(C(=O)c1ccccc1)C2 | 10.6
Cn1cc(CN2C[C@@H](N3CCCC3=O)[C@H]3OCCC[C@H]32)cn1 | 6.57
CCn1cc(CN2C[C@H]3CC[C@@H]2CN(C(=O)C2CCC2)C3)cn1 | 12.2
NC1CCN(C2CCN(c3ccc(-c4ccco4)cc3)CC2)CC1 | 42.5
CNc1ccnc(N2C[C@@H]3CC[C@H](C2)N(CCOC)C3=O)n1 | -4.82
CC(C)c1nc(N2CCC(N3CCCC(O)C3)CC2)c2cnn(C)c2n1 (stereo not given) | 14.7
CS(=O)(=O)N1C[C@@H]2COC[C@]2(C(=O)NCCc2cccs2)C1 | 3.36
CC(C)CN1Cc2nc(N3CCC(O)CC3)ncc2C1=O | 7.08
O=C(c1ccc[nH]1)N1C[C@H](OCc2cccnc2)[C@H]2COC[C@H]21 | 16.2
Cc1ccc(-c2ncc(CNc3cnccc3CO)s2)cc1 | 1.86
N#Cc1cccc(CN2C[C@H](OCC3CCOCC3)[C@H]3COC[C@H]32)c1 | 14.8
Cc1ccc(CN2CC[C@H]3OCC[C@@]3(C(=O)N3CCCO3)C2)o1 | 6.85
CCc1c(C(=O)N2C[C@H]3CC[C@@H]2CN(c2cnccn2)C3)csc1C | 13.4
N#Cc1cccc(C(=O)N2CC[C@H]3[C@H]2CCN3CC2CCOCC2)c1 | 9.34
CN(C)CCN1C[C@@H]2CN(S(=O)(=O)c3ccccc3)C[C@@H]2C1=O | 17.1

SMILES | inhibition [%]
COCCN1C(=O)CC[C@]12CC[C@@H](NCc1nccs1)CC2 | 7.27
O=C(NC1CC1)[C@H]1C[C@@H]2CCN(Cc3ccc4c(c3)OCO4)C[C@@H]2O1 | 1.31
CN(C)C(=O)NCc1cc2n(n1)CCN(C[C@H]1[C@@H]3CNC[C@@H]31)C2 | 12
C1CC(CN2C[C@H]3CC[C@@H]2CN(Cc2nnc(C4CC4)o2)C3)C1 | 9.96
CO[C@@H]1CC[C@H]2[C@H]1OCCN2S(=O)(=O)c1cn(C)cn1 | 7.3
Cc1cnccc1CN(C)C(=O)c1ccc(Cn2cnnn2)cc1 | 2.48
O=C([C@@H]1COC[C@H]2CN(C3CCCCC3)C[C@H]21)N1CCOCC1 | 14.6
Cc1cccc(C(=O)N2C[C@@H]3[C@H](CC(=O)NC(C)C)[C@@H]3C2)n1 | 6.67
CNC1CCN(C2CCN(c3ccc(-c4ccco4)cc3)CC2)CC1 | 21
O=S1(=O)C[C@@H]2[C@H](C1)N(Cc1cc(F)cc(F)c1)CCN2CCO | 1.27
CC(C)Cc1ncc(CNc2cnccc2CO)s1 | 121
O=C(c1ccco1)N1C[C@@H]2CN(c3ccccn3)C[C@@H]2C1 | 6.11
CN(C)C(=O)N1CCN(c2ccc3ccc(C(=O)NC4CC4)cn23)CC1 | 20.2
O=C1[C@H]2CN(S(=O)(=O)c3ccccc3)C[C@H]2CN1Cc1cccnc1 | 4.19
COCCNC(=O)c1ccc2ccc(N(C)CC3CC3)n2c1 | 22.1
COCc1cc(N2CCc3onc(-c4cccc(OC)c4)c3C2)ncn1 | 12.5
c1coc(CN2CCO[C@H]3[C@H](OCC4CC4)CC[C@@H]32)c1 | 13.7
COCCN1C[C@H]2CC[C@@H]1CN(C(=O)CCn1cc(Cl)cn1)C2 | 9.25
O=C1NC[C@]2(CC[C@@H](C(=O)N3CCC(O)CC3)CC2)Oc2ccccc21 | 17.4
O=C(NC1CC1)N1C[C@@H]2CCN(C(=O)c3cscn3)[C@@H]2C1 | 0.546

SMILES | inhibition [%]
CCN1C(=O)[C@]2(CC[C@@H]3CN(S(=O)(=O)CC(C)C)C[C@@H]32)N=C1C | 16.2
C=C1C(C)(C)[C@H]2CC[C@]1(C(=O)N1CCC(Cn3cc(CO)nn3)CC1)C2 | 11.7
CC(C)c1nc(N2CCC(N3CCSCC3)CC2)c2cnn(C)c2n1 | 12.3
Cc1ccc(S(=O)(=O)N2C[C@H]3C[C@H](NC(=O)c4ccn(C)n4)[C@H]3C2)cc1 | 11.3
Cc1cnn(CCNCc2c(C)nn(Cc3ccccc3)c2C)c1 | 9.32
Cc1ccccc1C(=O)NCc1ccc(N2CCNC(=O)C2)cc1 | 14.1
Cc1cnn(CCNCc2c(C)nn(CCO)c2C)c1 | 105
N#Cc1ccccc1CN1C[C@@H]2CC[C@H](C1)N(CC1CCC1)C2=O | 19.4
CCCOc1cc(C)c2c(c1C)C[C@H]([C@H](C)C(=O)O)CC2 | 2.26
CC(C)=CCN1C[C@@H]2CN(C(=O)c3cnccc3C)C[C@]2(C(=O)O)C1 | 8.52
Cc1ccc(CN2CCC[C@]3(C(=O)O)CN(c4ncccn4)C[C@@H]3C2)o1 | 14.6
CS(=O)(=O)NC[C@]12COC[C@H]1CN(CCc1ccccc1)C2 | 13.1
O=C(O)CC1COCCN1C(=O)C1(c2ccc(Cl)cc2)CCC1 (stereo not given) | 52.2
CC1CCN(c2ccc(C(=O)N3CCCC3c3ccc[nH]3)cn2)CC1 (stereo not given) | 78.5
CNC(=O)[C@@H]1[C@@H](c2ccccc2)CN2CCN(Cc3ccco3)C[C@H]12 | 0.822
CN(C)C(=O)[C@@H]1CCO[C@@H]2CCN(CCOCc3ccccc3)C[C@H]21 | 1.54
OCCCN(CCn1cncn1)c1ccccc1 | 8.36
Cc1ccc(N2CCO[C@H]3CN(C(=O)c4cccc(C)n4)C[C@H]32)nn1 | 5.75
c1ccc(CN2C[C@H]3CC[C@@H]2CN(Cc2nnc(C4CC4)o2)C3)cc1 | 12.8
O=S(=O)(NCCSc1nncn1C1CC1)c1ccccc1 | 3.73
